# Only a selection was taken, and the strongest signals are over-represented in it overall.
# B1: HFR-1 (Triticum aestivum) (protein)
# chain: MSPQSFTLETTTTTPAAKGSDPSYFQSAPACHEMIQHKELLLHLYAYQNVQKTPDANQAVIVESKRPECFGILAANDWTVYDGPAHNANLVAHAQGLHLGASMAKENWFICFNMVFVNQRFTGSSFKVMGDFQGTAHNGEWAIVGGTGEFAYAQGVIAFKKTQQSERNARMELHVRAMCLSFLRPLLSLGDGSAVAKIGPWGKMSGELLDIPSTPQRLERITIRHGVVIDSLAFSFIDKAGEPYNVGPWGGRRGDNKDTIELAPSEIVTEVSGTVGIFAEDNVEYNAIASLTITTNHRPYGPFGETQSTPFSVPVQDNNNIVGFFACAGKYVEALGVYVRSPVST
# B2: CD83 (Homo sapiens) (protein)
# chain: MSRGLQLLLLSCAYSLAPATPEVKVACSEDVDLPCTAPWDPQVPYTVSWVKLLEGGEERMETPQEDHLRGQHYHQKGQNGSFDAPNERPYSLKIRNTTSCNSGTYRCTLQDPDGQRNLSGKVILRVTGCPAQRKEETFKKYRAETSEQKLISEEDLSRGSDDDDKAEPRGP
# Columns and labels:
# Test in all cases: glycan array binding signal (z-score within array); higher = stronger binding
# Conditions in all cases: glycan notation: IUPAC condensed, linker removed
# [1] = molecular target: Fuc(a1-2)Gal(b1-3)[Fuc(a1-4)]GlcNAc
# How it was run: (§1)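 Glycan array binding is given as a within-array Z-score, which can be read as non-binding when negative. The arrays, 3228 of them, came from the Consortium for Functional Glycomics database and were retained only where the protein sequence was available. Z-scores were averaged across arrays of the same protein sequence at different concentrations or buffers and across linkers.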
# [2] = molecular target: Fuc(a1-2)[Gal(a1-3)]Gal(b1-4)[Fuc(a1-3)]GlcNAc
# How it was run: as §1
# [3] = molecular target: Fuc(a1-3)[Gal(b1-4)]GlcNAc(b1-3)Gal(b1-3)[Fuc(a1-4)]GlcNAc
# How it was run: as §1
# [4] = molecular target: Fuc(a1-3)[Gal(b1-4)]GlcNAc(b1-4)Gal(b1-4)[Fuc(a1-3)]GlcNAc
# How it was run: as §1
# [5] = molecular target: Fuc(a1-4)GlcNAc
# How it was run: as §1
# [6] = molecular target: Gal(a1-3)[Gal(a1-4)]Gal(b1-4)GlcNAc
# How it was run: as §1
# [7] = molecular target: Gal(a1-4)GlcNAc
# How it was run: as §1
# [8] = molecular target: Gal(b1-2)Gal
# How it was run: as §1
# [9] = molecular target: Gal(b1-4)GlcNAc(b1-6)[Gal(b1-3)]GalNAc
# How it was run: as §1
# [10] = molecular target: Man(a1-2)Man(a1-6)[Man(a1-3)]Man(a1-6)[Man(a1-2)Man(a1-2)Man(a1-3)]Man
# How it was run: as §1
# [11] = molecular target: Man(a1-3)[Man(a1-6)]Man
# How it was run: as §1
# [12] = molecular target: Man(a1-3)[Man(a1-6)]Man(a1-6)[Man(a1-2)Man(a1-3)]Man(b1-4)GlcNAc(b1-4)GlcNAc
# How it was run: as §1
# [13] = molecular target: Man(a1-3)[Man(a1-6)]Man(a1-6)[Man(a1-3)]Man
# How it was run: as §1
# [14] = molecular target: Man(a1-3)[Man(a1-6)]Man(a1-6)[Man(a1-3)]Man(b1-4)GlcNAc(b1-4)GlcNAc
# How it was run: as §1
# [15] = molecular target: Man(a1-3)[Man(a1-6)]Man(b1-4)GlcNAc(b1-4)GlcNAc
# How it was run: as §1
# [16] = molecular target: Neu5Ac(a2-3)Gal(b1-3)GalNAc6S
# How it was run: as §1
# [17] = molecular target: Neu5Ac(a2-3)Gal6S(b1-4)GlcNAc
# How it was run: as §1
# [18] = molecular target: Neu5Ac(a2-3)[GalNAc(b1-4)]Gal(b1-4)Glc
# How it was run: as §1
# [19] = molecular target: Neu5Ac(a2-3)[GalNAc(b1-4)]Gal(b1-4)GlcNAc
# How it was run: as §1
# [20] = molecular target: Neu5Ac(a2-6)Gal(b1-4)GlcNAc
# How it was run: as §1
# [21] = molecular target: Neu5Ac(a2-6)Gal(b1-4)GlcNAc(b1-2)Man(a1-6)[Gal(b1-4)GlcNAc(b1-2)Man(a1-3)]Man(b1-4)GlcNAc(b1-4)GlcNAc
# How it was run: as §1
# [22] = molecular target: Neu5Ac(a2-8)Neu5Ac(a2-8)Neu5Ac(a2-8)Neu5Ac(a2-3)[GalNAc(b1-4)]Gal(b1-4)Glc
# How it was run: as §1
# [23] = molecular target: Neu5Gc(a2-3)Gal(b1-4)GlcNAc
# How it was run: as §1
# [24] = molecular target: Fuc(a1-2)GlcNAc
# How it was run: as §1
# [25] = molecular target: Fuc(a1-2)[GalNAc(a1-3)]Gal(b1-3)GlcNAc
# How it was run: as §1
# [26] = molecular target: Gal(b1-3)GalNAc(b1-4)Gal(b1-4)Glc
# How it was run: as §1
# [27] = molecular target: Gal(b1-3)GlcNAc(b1-3)Gal(b1-4)Glc
# How it was run: as §1
# [28] = molecular target: Gal(b1-3)[Fuc(a1-4)]GlcNAc(b1-3)Gal(b1-4)[Fuc(a1-3)]GlcNAc
# How it was run: as §1
# [29] = molecular target: Gal(b1-4)GlcNAc(b1-3)Gal(b1-4)GlcNAc(b1-3)Gal(b1-4)GlcNAc
# How it was run: as §1
# [30] = molecular target: Gal3S6S(b1-4)GlcNAc6S
# How it was run: as §1
# [31] = molecular target: GalNAc(a1-3)GalNAc
# How it was run: as §1
# [32] = molecular target: GlcNAc(b1-3)Gal(b1-4)GlcNAc
# How it was run: as §1
# [33] = molecular target: GlcNAc(b1-3)Man
# How it was run: as §1
# [34] = molecular target: GlcNAc(b1-3)[GlcNAc(b1-6)]GalNAc
# How it was run: as §1
# [35] = molecular target: Man(a1-2)Man(a1-3)[Man(a1-2)Man(a1-6)]Man(a1-6)[Man(a1-2)Man(a1-2)Man(a1-3)]Man(b1-4)GlcNAc(b1-4)GlcNAc
# How it was run: as §1
# [36] = molecular target: Neu5Ac(a2-3)Gal(b1-3)GalNAc(b1-3)Gal(a1-4)Gal(b1-4)Glc
# How it was run: as §1
# [37] = molecular target: Neu5Ac(a2-3)Gal(b1-3)GlcNAc6S
# How it was run: as §1
# [38] = molecular target: Neu5Ac(a2-3)Gal(b1-3)[Neu5Ac(a2-3)Gal(b1-4)]GlcNAc
# How it was run: as §1
# [39] = molecular target: Neu5Ac(a2-3)Gal(b1-4)[Fuc(a1-3)]GlcNAc(b1-3)Gal(b1-4)GlcNAc
# How it was run: as §1
# [40] = molecular target: Neu5Ac(a2-3)Gal(b1-4)[Fuc(a1-3)]GlcNAc(b1-3)Gal(b1-4)[Fuc(a1-3)]GlcNAc(b1-3)Gal(b1-4)[Fuc(a1-3)]GlcNAc
# How it was run: as §1
# [41] = molecular target: Neu5Ac(a2-3)Gal(b1-4)[Fuc(a1-3)]GlcNAc(b1-6)[Gal(b1-3)]GalNAc
# How it was run: as §1
# [42] = molecular target: Neu5Ac(a2-3)Gal6S(b1-4)[Fuc(a1-3)]GlcNAc
# How it was run: as §1
# [43] = molecular target: Neu5Ac(a2-3)GalNAc(b1-4)GlcNAc
# How it was run: as §1
# [44] = molecular target: Neu5Ac(a2-6)Gal(b1-4)GlcNAc(b1-3)Gal(b1-4)[Fuc(a1-3)]GlcNAc(b1-3)Gal(b1-4)[Fuc(a1-3)]GlcNAc
# How it was run: as §1
# [45] = molecular target: Neu5Ac(a2-8)Neu5Ac(a2-8)Neu5Ac(a2-3)Gal(b1-4)Glc
# How it was run: as §1
# [46] = molecular target: Neu5Ac(a2-8)Neu5Ac(a2-8)Neu5Ac(a2-3)[GalNAc(b1-4)]Gal(b1-4)Glc
# How it was run: as §1
binder,measurement,setting,value
B1,glycan array binding signal (z-score),[1],-0.201
same,glycan array binding signal (z-score),[2],-0.225
same,glycan array binding signal (z-score),[3],-0.224
same,glycan array binding signal (z-score),[4],-0.165
same,glycan array binding signal (z-score),[5],-0.057
same,glycan array binding signal (z-score),[6],-0.199
same,glycan array binding signal (z-score),[7],-0.22
same,glycan array binding signal (z-score),[8],0.042
same,glycan array binding signal (z-score),[9],-0.206
same,glycan array binding signal (z-score),[10],-0.214
same,glycan array binding signal (z-score),[11],4.93
same,glycan array binding signal (z-score),[12],6.43
same,glycan array binding signal (z-score),[13],7.26
same,glycan array binding signal (z-score),[14],7.87
same,glycan array binding signal (z-score),[15],5.48
same,glycan array binding signal (z-score),[16],-0.218
same,glycan array binding signal (z-score),[17],-0.213
same,glycan array binding signal (z-score),[18],-0.024
same,glycan array binding signal (z-score),[19],-0.165
same,glycan array binding signal (z-score),[20],-0.223
same,glycan array binding signal (z-score),[21],-0.222
same,glycan array binding signal (z-score),[22],0.01
same,glycan array binding signal (z-score),[23],-0.221
B2,glycan array binding signal (z-score),[1],-0.388
same,glycan array binding signal (z-score),[24],-0.045
same,glycan array binding signal (z-score),[25],-0.222
same,glycan array binding signal (z-score),[26],-0.09
same,glycan array binding signal (z-score),[27],-0.32
same,glycan array binding signal (z-score),[28],-0.243
same,glycan array binding signal (z-score),[29],-0.142
same,glycan array binding signal (z-score),[30],-0.129
same,glycan array binding signal (z-score),[31],-0.329
same,glycan array binding signal (z-score),[32],-0.162
same,glycan array binding signal (z-score),[33],-0.188
same,glycan array binding signal (z-score),[34],-0.453
same,glycan array binding signal (z-score),[35],2.96
same,glycan array binding signal (z-score),[10],-0.272
same,glycan array binding signal (z-score),[12],11.7
same,glycan array binding signal (z-score),[14],0.723
same,glycan array binding signal (z-score),[36],0.647
same,glycan array binding signal (z-score),[37],8.93
same,glycan array binding signal (z-score),[38],-0.458
same,glycan array binding signal (z-score),[39],0.381
same,glycan array binding signal (z-score),[40],-0.243
same,glycan array binding signal (z-score),[41],-0.12
same,glycan array binding signal (z-score),[42],-0.131
same,glycan array binding signal (z-score),[43],-0.291
same,glycan array binding signal (z-score),[44],0.014
same,glycan array binding signal (z-score),[45],3.7
same,glycan array binding signal (z-score),[46],2.88
